Assay results reported in PubChem BioAssay AID1159580 (chemical genetic matrix, 2015).
About 2,000 (36%) of roughly 5,500 compounds were called active. Roughly 18% stayed inconclusive and do not appear here. Rule as the data show it: active = normalized growth mostly below about 0.91 (no sharp cut-off); inconclusive = no clear call, values can overlap the other calls; inactive = mostly above about 0.92. Some of the results follow.

Assay: chemical genetic growth profiling, strain panel (AID 1159580);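 also: tested at 20 µM; growth read once vehicle control cultures reached saturation at 30 °C; 1 = growth at the plate median or of vehicle wells; lower values mean less growth of the strain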
Conditions: S. cerevisiae deletion strains, growth OD

Measured: normalized growth

Clc1ccc(CO/N=C(/Cn2ccnc2)c2ccc(Cl)cc2Cl)c(Cl)c1
active: locus YAL021C, strain ccr4, stronger effect = lower value 0.0719 | locus YAL026C, strain drs2, stronger effect = lower value 0.066 | locus YAL030W, strain snc1, stronger effect = lower value 0.062 | locus YBL061C, strain skt5, stronger effect = lower value 0.0675 | locus YBR009C, strain hhf1, stronger effect = lower value 0.0713 | locus YBR023C, strain chs3, stronger effect = lower value 0.0703 | locus YBR171W, strain sec66, stronger effect = lower value 0.084 | locus YBR231C, strain swc5, stronger effect = lower value 0.0712 | locus YBR279W, strain paf1, stronger effect = lower value 0.0663 | locus YCL011C, strain gbp2, stronger effect = lower value 0.0641 | locus YCL016C, strain dcc1, stronger effect = lower value 0.0718 | locus YCL069W, strain vba3, stronger effect = lower value 0.0674 | locus YCR088W, strain abp1, stronger effect = lower value 0.0653 | locus YDL005C, strain med2, stronger effect = lower value 0.0803 | locus YDL040C, strain nat1, stronger effect = lower value 0.0648 | locus YDR001C, strain nth1, stronger effect = lower value 0.0642 | locus YDR069C, strain doa4, stronger effect = lower value 0.07 | locus YDR137W, strain rgp1, stronger effect = lower value 0.106 | locus YDR159W, strain sac3, stronger effect = lower value 0.103 | locus YDR195W, strain ref2 0.146 | locus YDR297W, strain sur2, stronger effect = lower value 0.0626 | locus YDR334W, strain swr1, stronger effect = lower value 0.0671 | locus YDR335W, strain msn5, stronger effect = lower value 0.0633 | locus YDR392W, strain spt3, stronger effect = lower value 0.0807 | locus YEL003W, strain gim4, stronger effect = lower value 0.0579 | locus YEL037C, strain rad23, stronger effect = lower value 0.0606 | locus YEL061C, strain CIN8 (second series), stronger effect = lower value 0.0642 | locus YER015W, strain faa2, stronger effect = lower value 0.0705 | locus YER016W, strain bim1, stronger effect = lower value 0.0699 | locus YER111C, strain swi4, stronger effect = lower value 0.0753 | locus YER155C, strain BEM2 (second series), stronger effect = lower value 0.104 | locus YFR010W, strain ubp6, stronger effect = lower value 0.0725 | locus YGL167C, strain pmr1, stronger effect = lower value 0.0799 | locus YGL173C, strain kem1, stronger effect = lower value 0.0926 | locus YGL227W, strain vid30, stronger effect = lower value 0.067 | locus YGL240W, strain doc1, stronger effect = lower value 0.108 | locus YGL253W, strain hxk2, stronger effect = lower value 0.0581 | locus YHR013C, strain ard1, stronger effect = lower value 0.111 | locus YHR027C, strain rpn1, stronger effect = lower value 0.0678 | locus YHR030C, strain SLT2, stronger effect = lower value 0.11 | locus YHR079C, strain IRE1, stronger effect = lower value 0.138 | locus YHR142W, strain chs7, stronger effect = lower value 0.0783 | locus YJL092W, strain hpr5, stronger effect = lower value 0.0639 | locus YJL095W, strain BCK1 (second series), stronger effect = lower value 0.0624 | locus YJL095W, strain BCK1, stronger effect = lower value 0.119 | locus YJL115W, strain asf1, stronger effect = lower value 0.076 | locus YJL129C, strain trk1, stronger effect = lower value 0.0899 | locus YJL154C, strain vps35, stronger effect = lower value 0.0641 | locus YJL164C, strain tpk1, stronger effect = lower value 0.0663 | locus YJL166W, strain qcr8, stronger effect = lower value 0.0665 | locus YJL187C, strain SWE1, stronger effect = lower value 0.0662 | locus YJR066W, strain TOR1, stronger effect = lower value 0.016 | locus YKL160W, strain elf1, stronger effect = lower value 0.0739 | locus YKR026C, strain gcn3, stronger effect = lower value 0.0685 | locus YKR091W, strain srl3, stronger effect = lower value 0.0651 | locus YLL001W, strain dnm1, stronger effect = lower value 0.0676 | locus YLL026W, stronger effect = lower value 0.0627 | locus YLL041C, strain sdh2, stronger effect = lower value 0.0619 | locus YLR027C, strain aat2, stronger effect = lower value 0.0637 | locus YLR113W, strain HOG1, stronger effect = lower value 0.138 | locus YLR221C, strain rsa3, stronger effect = lower value 0.0614 | locus YLR258W, strain gsy2, stronger effect = lower value 0.0647 | locus YLR262C, strain YPT6 (second series), stronger effect = lower value 0.0952 | locus YLR320W, strain mms22, stronger effect = lower value 0.0852 | locus YLR342W, strain FKS1, stronger effect = lower value 0.0731 | locus YLR357W, strain rsc2, stronger effect = lower value 0.13 | locus YLR370C, strain arc18, stronger effect = lower value 0.0687 | locus YLR384C, strain iki3, stronger effect = lower value 0.0679 | locus YML120C, strain ndi1, stronger effect = lower value 0.0632 | locus YMR058W, strain fet3, stronger effect = lower value 0.0659 | locus YMR125W, strain sto1, stronger effect = lower value 0.0799 | locus YMR129W, stronger effect = lower value 0.0624 | locus YMR205C, strain PFK2, stronger effect = lower value 0.104 | locus YMR231W, strain pep5, stronger effect = lower value 0.205 | locus YNL071W, strain lat1, stronger effect = lower value 0.0653 | locus YNL183C, strain NPR1, stronger effect = lower value 0.0338 | locus YNL209W, strain ssb2, stronger effect = lower value 0.0716 | locus YNL248C, strain rpa49, stronger effect = lower value 0.0816 | locus YNL322C, strain KRE1 (second series), stronger effect = lower value 0.0683 | locus YNR049C, strain mso1, stronger effect = lower value 0.0594 | locus YOR001W, strain rrp6, stronger effect = lower value 0.0749 | locus YOR070C, strain gyp1, stronger effect = lower value 0.0664 | locus YOR080W, strain dia2, stronger effect = lower value 0.0735 | locus YOR083W, strain WHI5, stronger effect = lower value 0.0763 | locus YOR106W, strain vam3, stronger effect = lower value 0.0782 | locus YOR231W, strain MKK1, stronger effect = lower value 0.116 | locus YOR265W, strain rbl2, stronger effect = lower value 0.0668 | locus YOR270C, strain vph1, stronger effect = lower value 0.112 | locus YOR290C, strain snf2, stronger effect = lower value 0.0669 | locus YPL051W, strain arl3, stronger effect = lower value 0.0756 | locus YPL078C, strain atp4, stronger effect = lower value 0.08 | locus YPL106C, strain sse1, stronger effect = lower value 0.105 | locus YPL240C, strain hsp82, stronger effect = lower value 0.0633 | locus YPL256C, strain CLN2, stronger effect = lower value 0.139
